The values that follow come from the supplement of paper PMC6555819.

In the assay the test system is VDR:RXRa (NR concentration 270 nM, RXRa partner concentration 90 nM). The assay is described as follows: PBM binding z-score (relative to random genomic background probes); higher = stronger binding; sequences stand for … in GC…GCGATTGACAGCGTAGAATGAAGG
The procedure: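 Protein-binding microarray (Agilent 4x180K custom design, double-stranded 60-nt probes: 5' GC cap, 34-nt variable region, 24-nt constant primer region; full probe sequence given). Purified or IVT nuclear receptor:RXRα heterodimers (3:1 NR:RXRα, mostly 270:90 nM) or homodimers were incubated for 1 h in PBS with 2% milk and no ligand, then detected with Alexa488 antibodies. Fluorescence from o1-orientation probes (~5 replicates averaged) was converted to z-scores against 500 random hg19 background probes. Variable regions are seed direct-repeat (DR0–DR5) sites, all their single-nucleotide variants and half-site ablations.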
In the case of TCTGCAAGGTCAACGATGGTCAGCTAATCTGCTA, the PBM binding z-score came out at 4.53.

In turn, TGTCAAAGTTCAAAGGTAACATAAGTATCCACAC had a PBM binding z-score of 5.14.

CCGACTGGGGCAAAGGATACCATACTCAGTACGA: the PBM binding z-score is -0.368.

As to GCTTGTAGATCAAGGTTGAGAAAGACTAAGCTAA, the PBM binding z-score was -0.388.

For ACTTATGGGTCAACGAGGTTATAGCACGCGTATA, the PBM binding z-score was found to be 7.43.

CCTTGCGGGTCAAGGTTATAGCACGGGTGGTACG registered a PBM binding z-score of 2.95.

GCTGCTAGGTCAGGTTGGTCAGATAACGGGTACG: the PBM binding z-score came out at 0.794.

TCATATCGGTAAAGGTGAAAGTCGAACGATATGA registered a PBM binding z-score of 0.691.

The sequence TAGCCTAGGTCAGTCAGGGGCCAGTATAGAAAGC came in with a PBM binding z-score of 0.785.

AGAATGAGGTTATACGTAGTTCAGGGAAGAAAGT gave a PBM binding z-score of 3.09.

Sequence AGAACGAGGGCACCCTGAGTTGATAGCAGAGTAG returned a PBM binding z-score of 1.47.

For CCGAGTAGGTTATGGGGCATGCAGGCAACGGTGA, the PBM binding z-score was -0.196.

For ACAGACAGGTGAGTGAAGGTAACTCCGCTGGACG, the PBM binding z-score was -0.433.

Sequence CCTACTGGGCCAAAAACGTCATTGATGCCGATAA gave a PBM binding z-score of -0.0711.

Consider CCAACTAGGTCAAGGACAGTGAATCTCCGCACGC, for which the PBM binding z-score came to 1.16.

In turn, CTCGAAAGGTCGGTTGAGGTTAGTATACGGATAA displayed a PBM binding z-score of 3.58.

Take AGAATGAGGCTATTAAGATCAGGGAATTGCGGTC: the PBM binding z-score is -0.0838.

Consider TGAATGAGGTTATAAGATCACGGAACGTTGCAAA, for which the PBM binding z-score came out at 1.53.

For CAGACTGGGGCAAGGTTACCATAACGCACAGCCA, the PBM binding z-score was 0.28.

In turn, TAGCCTAGGTCTTTCAGGGGCCAGTATAGAAAGC registered a PBM binding z-score of -0.481.

For CGTACGAGGGCATGAGTTGATAGCAAATGCCGAT, the PBM binding z-score was found to be 1.36.

As to CATACAGGGGCAGCTAGGCCAGAGTAGGGACGGC, the PBM binding z-score is -0.446.

TCTCCGAGGACACGAAGGTCAGAGCTTTCCAGAG came in with a PBM binding z-score of 2.69.

The sequence CCGACTGGGGCAAAGGTTACTATACTCAGTACGA registered a PBM binding z-score of 1.12.

In turn, CCGACTGGGGCATAAGTTTACCATAAGCCAGCCC gave a PBM binding z-score of -0.462.

In turn, GCTTGTAGATCAAGGTTACGAAAGACTAAGCTAA came in with a PBM binding z-score of 0.359.

In the case of AGAACGAGGGCAATGAGTTGACAGCACGGGTGGC, the PBM binding z-score worked out at 5.03.

Turning to ATATGTAGGTTAGCTGGGGTCATTGAGACTAGGC, the PBM binding z-score was 5.95.

In turn, GCAGACAGGTGAAAGGCAGGTAACTCAGGGTGGC displayed a PBM binding z-score of -0.303.

For the sequence GCTTTCGGGTCAAAGGTTATAGCATGAATAGAAT, the PBM binding z-score came out at 5.79.

As to ATCTCTAGGTAAGGATAGTTCAGTGAATGCAAAT, the PBM binding z-score was 0.733.

CGAACTAGGTCAGAACAGAACAGTGAAGGATGAT showed a PBM binding z-score of -0.0419.

In turn, AGTCACAGTTCATCTAGGTAACGTAAGATATGCT yielded a PBM binding z-score of 3.05.

CCTGCTAGGTCATGGTCCGCTAATCTACAGTATG: the PBM binding z-score was 1.27.

As to ATCGAAAGGTCGAAGGCGAGTATACCCACCCGAA, the PBM binding z-score came out at 2.22.

On to CGTCCAAGATCAGCAGGTCAGTGAAAGCGACGTG, for which the PBM binding z-score was 0.173.

GCTGTTAGTTGAAAGGGCAACCGAATGATTCTCG displayed a PBM binding z-score of 0.572.

Regarding CCTATTAGTTGACCATAAGGGCACCCGAAGCTCG, the PBM binding z-score came to 1.09.

Take TGAATGAGGTTAAACATCAGGGAACGTGGCGTCG: the PBM binding z-score stood at 1.87.

Regarding CGAACTAGGTCAGAACAGGACAATGAAGGATGAT, the PBM binding z-score turned out to be 1.11.
